Bioassay records: PubChem BioAssay, National Center for Advancing Translational Sciences (NCATS)
AmpC no deterg – blocks E. coli AmpC beta-lactamase in detergent-free assay | Potency, µM (titrated, usually from 57.1 µM), hits mostly inhibitors | hit rate 0.52% among 330,000 | P00811 | AmpC nitrocefin hydrolysis, absorbance 480 nm, 0.0001% Triton; note: nearly all actives have a fitted effect of over 20% in size
Target sequence (P00811 whole entry, looked up): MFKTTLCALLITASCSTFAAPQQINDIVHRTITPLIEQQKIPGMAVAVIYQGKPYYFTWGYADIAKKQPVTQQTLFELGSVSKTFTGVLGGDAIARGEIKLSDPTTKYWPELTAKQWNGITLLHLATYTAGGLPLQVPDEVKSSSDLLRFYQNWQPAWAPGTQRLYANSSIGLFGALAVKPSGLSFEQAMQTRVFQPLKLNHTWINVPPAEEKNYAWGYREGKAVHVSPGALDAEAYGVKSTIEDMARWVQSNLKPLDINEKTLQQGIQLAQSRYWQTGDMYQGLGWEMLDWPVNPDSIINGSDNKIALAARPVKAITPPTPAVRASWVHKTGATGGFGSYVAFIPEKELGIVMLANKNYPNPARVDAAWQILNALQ
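AmpC (5.3 nM in the dispensed reagent) in 20 mM phosphate pH 7.0 with 0.01% (detergent screen) or 0.0001% Triton X-100 was preincubated with compounds for 15 min at room temperature. Nitrocefin was then added from an 800 uM solution, and hydrolysis was followed at 480 nm.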
LASV entry inh – Lassa virus entry inhibition | hit rate 1.2% among 300,000 | AID 540256 | Potency, µM (highest dose often 37.9 µM), most hits filed as inhibitors | Lassa virus pseudotype entry inhibition, cell reporter; calls by dose curve; tested in HEK293 cells; note: nearly all actives have a fitted effect of over 50% in size
AmpC inh detg – AmpC beta-lactamase inhibition with detergent present. hit rate 0.041% among 370,000. Potency, µM (doses to about 114 µM), most hits filed as inhibitors. AmpC hydrolysis of nitrocefin, absorbance 480 nm, 0.01% Triton; note: nearly all actives have a fitted effect of over 25% in size
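AmpC (5.3 nM in the dispensed reagent) in 20 mM phosphate pH 7.0 with 0.01% (detergent screen) or 0.0001% Triton X-100 was preincubated with compounds for 15 min at room temperature. Nitrocefin was then added from an 800 uM solution, and hydrolysis was followed at 480 nm.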
AMA1-RON2 inh – inhibitors of Plasmodium falciparum AMA1-RON2 interaction. hit rate 0.2% among 360,000. Potency, µM (titrated, usually from 58.2 µM), most hits filed as inhibitors. AID 720542. AlphaScreen AMA1-biotinylated RON2 peptide binding; note: nearly all actives have a fitted effect of over 45% in size
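AMA1 (3D7) with his tag at 25 nM final met compounds first, then biotinylated RON2 peptide at 25 nM; detection used donor plus acceptor beads, 10 µg/mL apiece, read by AlphaScreen after 30 min at room temperature.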
Marburg entry inh – Marburg virus entry inhibition | Marburg virus pseudotyped entry inhibition, cell reporter | Potency, µM (series often up to 37.8 µM), most hits filed as inhibitors | hit rate 1.8% among 300,000 | AID 540276; calls by dose curve; tested in HEK293 cells
Of the large screens only hits and unclear results are named; the others gave an inactive call; ! = repeats disagree. Only some compounds are listed: those with a hit (about 2.3% of all), similar ones and a draw of the others. Unless noted, calls come from the whole dose curve; as a rule, active = well fitted curve in the direction sought with a large enough effect; inconclusive = small, poorly fitted or top-dose-only effect, or another doubt; inactive = no such curve, though single readings can be large; an effect the other way counts as inactive or inconclusive.

Cc1ccc(C(=O)O/N=C(\N)c2ccccn2)cc1C	LASV entry inh inconclusive, Marburg entry inh 0.71µM
C=CCN1C[C@@H](C)N([C@H](c2ccc(C(=O)N(CC)CC)cc2)c2cccc(OC)c2)C[C@@H]1C	LASV entry inh inconclusive, Marburg entry inh 15.8µM (no result: AmpC no deterg, AmpC inh detg, AMA1-RON2 inh)
C=CCc1ccccc1OCC(O)CNC(C)C (stereo not given)	Marburg entry inh 18µM
O=C(N/N=C/c1ccc2cccc(OCc3ccccc3)c2n1)c1ccc(Br)cc1	LASV entry inh inconclusive, AmpC inh detg inconclusive, Marburg entry inh 16.4µM
CNS(=O)(=O)c1cn(CC(=O)N2CCN(c3ccc(C)cc3C)CC2)cc1S(=O)(=O)NC	none (no result: AmpC no deterg, AMA1-RON2 inh, Marburg entry inh)
CCCC(=O)NC(c1cccs1)c1cc(Cl)c2cccnc2c1O (stereo not given)	LASV entry inh inconclusive, Marburg entry inh 3.55µM
COC(=O)c1ccccc1NC(=O)C1CCN(S(C)(=O)=O)CC1	AmpC no deterg 0.16µM
CCOc1ccc(Nc2oc(/C=C/c3cc(OC)c(OC)c(OC)c3)nc2C#N)cc1	none (no result: AmpC no deterg, AMA1-RON2 inh)
O=C(NC1CCCC1)c1ccc(CSc2nc3cccnc3n2Cc2cccc(F)c2)cc1	none (no result: AmpC no deterg, AMA1-RON2 inh, Marburg entry inh)
Cc1cccc(CNC(=O)C2CCN(c3nc4ccc(Cl)cc4[nH]3)CC2)c1	none (no result: AmpC no deterg, AMA1-RON2 inh, Marburg entry inh)
CCc1nn2c(=O)cc(COC(=O)c3ccccc3NC(=O)c3ccc(C(C)(C)C)cc3)nc2s1	LASV entry inh inconclusive (no result: AmpC no deterg, AMA1-RON2 inh, Marburg entry inh)
COc1cc2c(cc1OC)C(COc1ccccc1OC)N(C(=O)COc1ccc(Cl)cc1)CC2 (stereo not given)	LASV entry inh inconclusive (no result: AmpC no deterg, AMA1-RON2 inh, Marburg entry inh)
CCc1ccc(-c2cc(C(=O)Nn3cnnc3)c3ccccc3n2)cc1	LASV entry inh 1.3µM, Marburg entry inh 1.03µM
CSCCC(NC(=O)c1ccccc1)C(=O)N1CCN(C(c2ccccc2)c2ccccc2)CC1 (stereo not given)	LASV entry inh 14.1µM
COC(=O)C1=CN(CC2CCCO2)C=C(C(=O)OC)C1c1ccsc1 (stereo not given)	none
COc1ccc(Nc2c3c(nc4ccccc24)CCC3)cc1	LASV entry inh inconclusive, Marburg entry inh 8.9µM
CC(C)c1ccc(S(=O)(=O)NCc2nc3cccnc3n2Cc2ccc(F)cc2)cc1	none (no result: AmpC no deterg, AMA1-RON2 inh, Marburg entry inh)
COc1cc(COCC(O)CN2CCN(CCN3C(=O)c4cccc5cccc(c45)C3=O)CC2)cc(OC)c1OC (stereo not given)	AmpC inh detg inconclusive, Marburg entry inh inconclusive
O=C(Nc1ccccc1N1CCOCC1)c1cnccn1	none (no result: LASV entry inh)
CC(C)(C)NC[C@H](O)COc1cccc2c1CCCC2=O	none (no result: LASV entry inh, Marburg entry inh)
CN(c1ccccc1)c1ccc(/C=N/NC(=O)CC#N)cc1	LASV entry inh 15µM, Marburg entry inh 13µM
C/C(=N\NC(=S)NCCc1ccccc1)c1ccc(C)cc1	LASV entry inh inconclusive, Marburg entry inh 16µM
CC1CCCC(C)N1CC(O)COCc1ccccc1 (stereo not given)	Marburg entry inh 6.31µM
CC#C[C@H](C)[C@@H](OCOC)[C@H](C[C@H](C)Cc1cc(Br)cc(OCc2ccccc2)c1OC)OC	none (no result: AmpC no deterg, LASV entry inh, AmpC inh detg, AMA1-RON2 inh)
CCOC(=O)c1c(C)[nH]c(C)c1S(=O)(=O)N1CCCC(C(=O)Nc2cccc(CC)c2)C1 (stereo not given)	none (no result: AmpC no deterg, AMA1-RON2 inh, Marburg entry inh)
NS(=O)(=O)c1ccc(N/N=C/c2cn(-c3ccccc3)nc2-c2cccs2)cc1	LASV entry inh inconclusive, Marburg entry inh inconclusive
CCCC(=O)NC(c1ccc(Cl)cc1Cl)c1ccc2cccnc2c1O (stereo not given)	LASV entry inh inconclusive, Marburg entry inh 2.24µM
CCn1c(SCC(=O)N/N=C/c2ccc(C)o2)nnc1-c1ccc(C(C)(C)C)cc1	LASV entry inh inconclusive, AmpC inh detg inconclusive
COc1cccc(CNC(=O)CCc2c(C)c3cc4c(C)coc4c(C)c3oc2=O)c1	none (no result: AmpC no deterg, AMA1-RON2 inh)
CCc1ccc(CCC(=O)Nc2sc3c(c2C#N)CCCC3)o1	AmpC no deterg inconclusive, LASV entry inh inconclusive, Marburg entry inh 2.31µM
Nc1nc(SCc2ccccc2Cl)nc2nc3c(cc12)CCCC3	none
CCc1cccc(NC(=O)Nc2cccs2)c1	AmpC no deterg 16µM, Marburg entry inh inconclusive
CCOc1ccc(-c2cc(-c3nc(-c4ccc(C)cc4)no3)[nH]n2)cc1	none (no result: AmpC no deterg, AMA1-RON2 inh, Marburg entry inh)
